# The panel holds about 83,000 compounds, 20% with a hit somewhere; the sample as a whole holds those more often.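 Percent growth is the endpoint: 0 to 100 indicates growth inhibition (40 means 60% inhibition), 0 means no net growth, and negative values indicate cell death.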 Values without a mark were called inactive. Calls of active or inactive are those of the source. Rule for the calls: active = growth percent below 10; inactive = the rest.
# Assays:
# Assay in all cases: NCI-60 one-dose screen, 48 h (100 = growth as untreated, 0 = no growth, -100 = all killed)
# Settings in all cases: 10 µM unless noted
# SR leukemia = test system: SR leukemia
# RPMI-8226 leukemia = test system: RPMI-8226 leukemia
# OVCAR-8 ovarian = test system: OVCAR-8 ovarian
# OVCAR-5 ovarian = test system: OVCAR-5 ovarian
# OVCAR-4 ovarian = test system: OVCAR-4 ovarian
# SK-OV-3 ovarian = test system: SK-OV-3 ovarian
# IGROV1 ovarian = test system: IGROV1 ovarian
# OVCAR-3 ovarian = test system: OVCAR-3 ovarian
# HS 578T breast = test system: HS 578T breast
# NCI/ADR-RES ovarian = test system: NCI/ADR-RES ovarian
SMILES,growth (SR leukemia),growth (RPMI-8226 leukemia),growth (OVCAR-8 ovarian),growth (OVCAR-5 ovarian),growth (OVCAR-4 ovarian),growth (SK-OV-3 ovarian),growth (IGROV1 ovarian),growth (OVCAR-3 ovarian),growth (HS 578T breast),growth (NCI/ADR-RES ovarian)
O=C(CSc1nc2sc3c(c2c(=O)n1-c1ccc(Cl)cc1)CCCC3)NNC(=O)c1ccc(F)cc1,46.3%,83.2%,35.4%,73.8%,83.9%,90.5%,63.3%,119%,79.9%,77.6%
Cc1ccc(C(=O)Nc2cc(-c3ccccc3)cc(C(F)(F)F)c2)cc1C#Cc1cnc2cccnn12,44.8%,36.9%,75.3%,85.3%,49%,123%,93.1%,95.5%,85.3%,63.2%
COc1ccc2[nH]cc(-c3cc4nc(-c5cn(C)c6ncccc56)cc(N)n4n3)c2c1,-9.65% (active),-33.4% (active),-40.6% (active),-17.6% (active),-26.4% (active),103%,-62.5% (active),-57.6% (active),-10.3% (active),-15.6% (active)
COc1ccc(NC2=C(I)C(=O)C(C)=C(C)C2=O)cc1,12.3%,2.98% (active),-19.2% (active),53.9%,-84.6% (active),91.8%,15.3%,-17.1% (active),85.6%,-20% (active)
COc1ccc(SC2c3cc(OC)ccc3Oc3nc(N)c(C#N)c(N)c32)cc1 (stereo not given),29.5%,56.3%,87%,123%,105%,113%,21.9%,98.4%,81%,91.1%
COC(=O)c1cccc(Oc2ccc(NC(=O)Nc3cc(C(F)(F)F)ccc3F)cc2)c1,26.9%,62.8%,40.3%,87.1%,55.4%,87.6%,56.7%,78.5%,4.44% (active),73.9%
C=CCSc1nnc(-c2ccc(-c3nc4ccc(Cl)cc4[nH]3)cc2)o1,23.7%,55.2%,63.9%,76.8%,66.5%,88.8%,59.6%,34%,–,54.3%
O=Cc1cncc(-c2ccc3ncnc(N4CCc5cc(F)c(Cl)cc54)c3c2)c1,-4.69% (active),15.4%,39.8%,27.6%,43.4%,4.6% (active),-41.2% (active),25.2%,-17.9% (active),34.8%
O=C(CSc1nnc(-c2ccc(-c3nc4ccc(Cl)cc4[nH]3)cc2)o1)Nc1ccccc1,10.9%,45.6%,-44.3% (active),49.9%,37.9%,66.3%,70.8%,43.4%,40.6%,31.7%
CCCCNc1ccc2c3c(cccc13)C(=O)N(c1cccc(-c3nn(-c4ccccc4)cc3-c3nc4ccccc4s3)c1)C2=O,95.5%,95.3%,107%,104%,101%,126%,98.4%,111%,110%,98%
CCOc1ccc2[nH]c(=O)c(C(c3nnnn3CC3CCCO3)N3CCN(Cc4ccccc4)CC3)cc2c1 (stereo not given),111%,99.1%,84.2%,97%,94.9%,79.3%,84.6%,100%,20.1%,90.1%
Oc1ccc(F)c(Nc2nc(SCCN3CCOCC3)nc3c2cnn3CC(Cl)c2ccc(Br)cc2)c1 (stereo not given),-2.59% (active),1.15% (active),20.2%,40.5%,31.9%,64.2%,12.5%,25.8%,-23.9% (active),16.4%
O=C(CSc1nnc(-c2ccc(-c3nc4ccccc4[nH]3)cc2)o1)Nc1ccc(Cl)cc1,2.31% (active),7.96% (active),-18% (active),47.1%,45.1%,83.1%,44.4%,20.8%,63.1%,30%
CCCSc1nnc(-c2c(C)nc3sccn23)o1,120%,70.3%,98.3%,85.9%,71.9%,108%,83.8%,98.5%,79.6%,83.5%
COC(=O)c1c(C(=O)OC)c2c3ccccc3c3ccccc3n2c1C(=O)C(C)(C)C,-17.3% (active),47.2%,90.5%,97.9%,57.6%,122%,96.3%,112%,–,83.3%
OC(c1ccccc1)(c1ccccc1)C1CCN(c2ccc3nnc(Cl)n3n2)CC1,-22.3% (active),13.8%,33.9%,70%,30.3%,90.2%,39.8%,42.2%,71.1%,18.6%
O=C(Cn1c(-c2ccccc2)nc2ccccc21)N=Nc1c(O)[nH]c2ccc(Cl)cc12,-14.7% (active),20.4%,-26.3% (active),18.5%,-44.4% (active),-6.33% (active),9.94% (active),1.02% (active),-16.2% (active),-43.2% (active)
Cc1cccc(-c2ccccc2Oc2ccc3nnc(Cl)n3n2)c1,86.9%,107%,104%,104%,104%,124%,103%,112%,–,102%
COC(=O)c1cc(C(=O)C(C)(C)C)n2c3ccccc3c3ccccc3c12,69.7%,70.2%,98.6%,98.6%,85.9%,109%,86.2%,110%,99.3%,89.3%
O=c1[nH]c2ccccc2cc1CSc1ccccc1Nc1nccc(-c2ccc3c(c2)OCO3)n1,103%,92.2%,46.8%,99.5%,25.4%,82.7%,99.2%,83.9%,–,53.1%
CCOC(=O)c1ccc(NC(=S)NC(=O)c2cccc(NC(=O)c3ccc(C)cc3)c2)cc1,54.5%,62.4%,28.9%,77.3%,27.8%,73.5%,73.6%,61.4%,53.4%,65.9%
CCOc1ccc(-c2cc(-c3cc(C(C)C)c(O)cc3C)nn2-c2ccc(S(N)(=O)=O)cc2)cc1,5.54% (active),13.8%,36.4%,53%,29.6%,55.3%,80.4%,36.2%,35.9%,4.14% (active)
O=C(c1ccc(Cl)cc1)C1[C@H](c2ccccc2Cl)[C@@H](c2ccccc2)NC12C(=O)Nc1ccccc12 (stereo not given in full),-41% (active),-0.108% (active),-31% (active),-5.18% (active),2.24% (active),23.1%,-2.25% (active),-15.5% (active),-38.3% (active),-62.5% (active)
Oc1ccc(Cl)c(Nc2ncnc3c2cnn3CC(Cl)c2ccc(Br)cc2)c1 (stereo not given),55.3%,52.3%,54.9%,49.6%,57.8%,49.2%,-2.62% (active),32.3%,-17.7% (active),48%
CC(C)C[C@H](NC(=O)CNC(=O)C[C@H]1O[C@@H]2OC3(C)CC[C@H]4[C@H](C)CC[C@@H]([C@H]1C)[C@@]24O3)B(O)O,9.06% (active),-11% (active),4.17% (active),-32.6% (active),18.9%,25.7%,10.7%,-33.1% (active),–,92.6%
Cc1ccc2nc(NC(=O)Nc3cccc(Cl)c3)sc2c1,89.9%,96.7%,107%,118%,99.5%,102%,98.4%,123%,116%,93.9%
COC(=O)c1c(C(=O)OC)c2ccc3c4ccccc4ccc3n2c1C(=O)C(C)Br (stereo not given),3.43% (active),3.26% (active),15.6%,75.7%,41.4%,81.9%,42.2%,16.7%,65.6%,37.5%

# From PubChem BioAssay (NCI)
